Source: paper PMC4336329 (PLoS ONE, 2015)
About 14,000 (4.5%) of roughly 310,000 compounds showed an effect of 50% or more. The effect is printed as a negative number. What follows is part of a selection rich in strong results, with near analogues and random picks from the rest.
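Note: peak tail current of the secondary pulse compared with the same well before compound.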

These molecules were tested against human ether-à-go-go-related gene (hERG) potassium channel (human, UniProt Q12809) (assay: primary screen, population patch clamp on CHO cells stably expressing hERG; higher = less effect of the substance).
human ether-à-go-go-related gene (hERG) potassium channel, sequence (Q12809 whole entry, looked up): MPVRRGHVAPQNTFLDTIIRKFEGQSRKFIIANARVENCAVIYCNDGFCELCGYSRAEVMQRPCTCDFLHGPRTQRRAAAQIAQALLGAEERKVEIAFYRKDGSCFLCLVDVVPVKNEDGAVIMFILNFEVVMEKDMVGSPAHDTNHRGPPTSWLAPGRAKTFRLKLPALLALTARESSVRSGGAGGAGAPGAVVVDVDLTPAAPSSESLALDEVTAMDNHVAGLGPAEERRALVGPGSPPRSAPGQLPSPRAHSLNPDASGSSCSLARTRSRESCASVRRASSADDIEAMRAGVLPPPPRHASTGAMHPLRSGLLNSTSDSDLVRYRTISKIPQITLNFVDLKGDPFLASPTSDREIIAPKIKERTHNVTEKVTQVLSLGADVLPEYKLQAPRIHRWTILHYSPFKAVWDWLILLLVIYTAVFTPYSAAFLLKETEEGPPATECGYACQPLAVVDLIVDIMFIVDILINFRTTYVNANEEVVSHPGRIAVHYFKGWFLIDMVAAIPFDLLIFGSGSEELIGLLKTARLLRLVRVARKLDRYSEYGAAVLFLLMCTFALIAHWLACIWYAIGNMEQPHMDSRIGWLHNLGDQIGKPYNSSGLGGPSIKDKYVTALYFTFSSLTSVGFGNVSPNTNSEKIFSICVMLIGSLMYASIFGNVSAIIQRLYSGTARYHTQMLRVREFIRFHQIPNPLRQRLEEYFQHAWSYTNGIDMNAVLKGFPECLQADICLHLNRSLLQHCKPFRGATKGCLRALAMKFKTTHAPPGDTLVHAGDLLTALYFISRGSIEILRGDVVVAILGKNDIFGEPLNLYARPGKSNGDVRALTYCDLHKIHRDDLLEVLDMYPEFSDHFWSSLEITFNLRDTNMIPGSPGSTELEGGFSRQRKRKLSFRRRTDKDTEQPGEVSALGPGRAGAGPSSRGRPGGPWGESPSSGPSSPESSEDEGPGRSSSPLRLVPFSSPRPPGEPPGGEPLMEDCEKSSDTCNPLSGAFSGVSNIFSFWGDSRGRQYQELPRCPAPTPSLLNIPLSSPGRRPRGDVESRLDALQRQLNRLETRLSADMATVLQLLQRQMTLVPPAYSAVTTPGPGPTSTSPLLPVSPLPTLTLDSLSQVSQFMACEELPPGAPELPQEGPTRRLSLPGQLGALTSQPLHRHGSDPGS
COCCN1C(=O)c2ccccc2C(C(=O)Nc2ccc3c(c2)OCCO3)C1c1ccc(F)cc1 (stereo not drawn) was tested, and the “hERG current change (%, negative = inhibition) at 10uM” value was 17.1%. For Cc1cccc(OCC(=O)Nc2ccc3c(c2)nc(CCN2CCCCC2)n3C)c1, the “hERG current change (%, negative = inhibition) at 10uM” value was -77.2%. For COc1ccc(/C=C/C(=O)N(C)c2ccccc2C(=O)O)cc1, the “hERG current change (%, negative = inhibition) at 10uM” value was -4.18%. Cc1ccc(C(C)C)c(OCC(=O)Nc2ccc3c(c2)nc(CCN2CCCCC2)n3C)c1 was tested, and the “hERG current change (%, negative = inhibition) at 10uM” value was -75.8%. In the case of O=C(NCCc1ccccc1)C(=O)NCC(c1ccco1)N1CCOCC1 (stereo not drawn), the “hERG current change (%, negative = inhibition) at 10uM” value was 23.8%. For CCOC(=O)C1CCN(S(=O)(=O)c2ccc(C)c(C(=O)NC3CCCCC3)c2)CC1, the “hERG current change (%, negative = inhibition) at 10uM” value was -55.8%. With COc1ccc(CN2CCN(S(=O)(=O)c3ccccc3)CC2)c(OC)c1OC the “hERG current change (%, negative = inhibition) at 10uM” value was 3.14%. With Cc1onc(-c2c(F)cccc2Cl)c1C(=O)N(C)C1CCCCC1 the “hERG current change (%, negative = inhibition) at 10uM” value was 2.65%. With Cc1nnc(SCC(=O)NC2CCCCC2)s1 the “hERG current change (%, negative = inhibition) at 10uM” value was 10.7%. For COc1cccc(NC(=O)c2ccc3c(c2)N(CC(=O)N2CCOCC2)C(=O)C(C)(C)O3)c1, the “hERG current change (%, negative = inhibition) at 10uM” value was -5.35%. With c1ccc(C2c3[nH]c4ccccc4c3CCN2Cc2cccn2-c2ccccn2)nc1 (stereo not drawn) the “hERG current change (%, negative = inhibition) at 10uM” value was -70.5%. Cc1ccc(-c2nc(N)sc2CC(=O)OCC(=O)N2C(C)CCCC2C)cc1 (stereo not drawn) was tested, and the “hERG current change (%, negative = inhibition) at 10uM” value was -7.22%. For COc1ccc(S(=O)(=O)N(Cc2cccnc2)Cc2cc3ccccc3[nH]c2=O)cc1, the “hERG current change (%, negative = inhibition) at 10uM” value was -18.6%. CC(=O)c1ccc(OCC(O)CNCc2ccc3c(c2)OCO3)cc1 (stereo not drawn) was tested, and the “hERG current change (%, negative = inhibition) at 10uM” value was -26.1%. COC(=O)c1cc(S(=O)(=O)NCc2cccs2)c[nH]1 was tested, and the “hERG current change (%, negative = inhibition) at 10uM” value was 19.1%. O=C(NCCCCCc1nc2ccccc2[nH]1)c1ccccc1Cl was tested, and the “hERG current change (%, negative = inhibition) at 10uM” value was -6.43%. With COc1cccc(CN2CCCC(C(=O)N3CCCCC3)C2)c1OC.O=C(O)C(=O)O (stereo not drawn) the “hERG current change (%, negative = inhibition) at 10uM” value was -26.3%. O=C(/C=C/c1ccc(Br)cc1)NCCCn1ccnc1 was tested, and the “hERG current change (%, negative = inhibition) at 10uM” value was -57%. CC(=O)c1cccc(NC(=O)COc2cc3oc(=O)c(CC(C)O)c(C)c3cc2Cl)c1 (stereo not drawn) was tested, and the “hERG current change (%, negative = inhibition) at 10uM” value was -57.7%. For O=C(CSc1ccccc1)Nc1nnc(C2CC2)s1, the “hERG current change (%, negative = inhibition) at 10uM” value was 16.9%. For Cc1cc(C(F)(F)F)c(C#N)c(SCC(=O)NC2CC2)n1, the “hERG current change (%, negative = inhibition) at 10uM” value was -4.11%. With COC(=O)c1ccsc1NC(=O)CN1CCN(c2ncccn2)CC1 the “hERG current change (%, negative = inhibition) at 10uM” value was -1.35%. O=C(NCC1CCCO1)c1cccc(NC(=O)c2ccco2)c1 (stereo not drawn) was tested, and the “hERG current change (%, negative = inhibition) at 10uM” value was 0.813%. For COc1ccc(-c2[nH]ncc2CN2CCC(N3CCSCC3)CC2)c(F)c1, the “hERG current change (%, negative = inhibition) at 10uM” value was 1.98%. For COc1ccc(/C=N/NC(=O)CCC(=O)Nc2ccc(F)cc2)c(OC)c1, the “hERG current change (%, negative = inhibition) at 10uM” value was 14.9%. In the case of O=C(O)c1ccc(/C=C2\SC(=S)N(NC(=O)c3ccccc3[N+](=O)[O-])C2=O)cc1, the “hERG current change (%, negative = inhibition) at 10uM” value was 12.4%. In the case of O=C(c1cccc(C(=O)N2CCN(c3ccccc3F)CC2)n1)N1CCN(c2ccccc2F)CC1, the “hERG current change (%, negative = inhibition) at 10uM” value was -28.3%. In the case of c1ccc(-n2c(-c3ccncc3)nnc2N2CCOCC2)cc1, the “hERG current change (%, negative = inhibition) at 10uM” value was 16.9%. Cl.Clc1ccccc1CNC1CN2CCC1CC2 (stereo not drawn) was tested, and the “hERG current change (%, negative = inhibition) at 10uM” value was -3.27%. CCOC(=O)c1[nH]ncc1CN1CCC(Cc2ccccc2)(C(=O)OCC)CC1 was tested, and the “hERG current change (%, negative = inhibition) at 10uM” value was -35.3%. CN(C)C(C(=O)NC1CCCCC1)c1ccc(Cl)cc1 (stereo not drawn) was tested, and the “hERG current change (%, negative = inhibition) at 10uM” value was 4.27%. COc1cc(C)nc(N2CCCC(C(=O)Nc3ccccc3Br)C2)n1 (stereo not drawn) was tested, and the “hERG current change (%, negative = inhibition) at 10uM” value was 8.77%. In the case of O=C1c2ccccc2C(=O)N1CNc1ccccc1, the “hERG current change (%, negative = inhibition) at 10uM” value was 18.7%. For COc1ccccc1C1C(C(=O)c2sc(C)nc2C)=C(O)C(=O)N1CCN1CCOCC1 (stereo not drawn), the “hERG current change (%, negative = inhibition) at 10uM” value was 4.26%. CN1CCN(CC(=O)Nc2ccc(OCc3ccccc3)cc2)CC1.Cl was tested, and the “hERG current change (%, negative = inhibition) at 10uM” value was -9.11%. In the case of Cc1cc(NC(=O)C(=O)NCCN2CCN(C(=O)c3cccs3)CC2)ccc1Br, the “hERG current change (%, negative = inhibition) at 10uM” value was -63.7%. Cc1ccc(OCC(=O)N2CCN(C(=O)c3cccnc3)CC2)cc1 was tested, and the “hERG current change (%, negative = inhibition) at 10uM” value was -4.29%. In the case of CN(C(=O)Nc1ccccc1)C1CCCCC1, the “hERG current change (%, negative = inhibition) at 10uM” value was 10.2%. In the case of Cc1ccc(C)c2c1N(Cc1ccccc1)C(=O)C21OCCO1, the “hERG current change (%, negative = inhibition) at 10uM” value was -21.8%. COc1ccc(C)cc1S(=O)(=O)N(CC(=O)NCc1ccc(Cl)cc1)Cc1ccccc1 was tested, and the “hERG current change (%, negative = inhibition) at 10uM” value was 8.35%. CSc1ccc(CNC(=O)c2ccc(NC(=O)C3=CSCCO3)cc2)cc1 was tested, and the “hERG current change (%, negative = inhibition) at 10uM” value was 28.4%. Cc1ccc(OCCCCCCN2CCNCC2)c(Br)c1.O=C(O)C(=O)O was tested, and the “hERG current change (%, negative = inhibition) at 10uM” value was -30.3%. CSc1ccccc1NC(=S)N/N=C/c1cccn1Cc1ccc(F)cc1 was tested, and the “hERG current change (%, negative = inhibition) at 10uM” value was -6.67%. With COc1ccc(N2CCc3c(C)nc4c(OC)cc(OC)cc4c32)c(OC)c1 the “hERG current change (%, negative = inhibition) at 10uM” value was -75.3%. O=C(Nc1c(C(=O)N2CCOCC2)cnn1-c1ccccc1)c1ccc(F)cc1 was tested, and the “hERG current change (%, negative = inhibition) at 10uM” value was 13.8%. With CCN(CC)CCCOc1ccc(C)cc1Br the “hERG current change (%, negative = inhibition) at 10uM” value was -69%. In the case of CCN1CCCc2cc(CN(CCN3CCOCC3)C(=S)Nc3ccc(C)cc3)ccc21, the “hERG current change (%, negative = inhibition) at 10uM” value was -8.41%. In the case of CCC1Sc2ccc(S(=O)(=O)CCC(=O)Nc3cc(C)ccn3)cc2NC1=O (stereo not drawn), the “hERG current change (%, negative = inhibition) at 10uM” value was 11.9%. In the case of O=C(c1ccc(Cl)cc1)N1CCC(C(=O)N2CCCc3ccccc32)CC1, the “hERG current change (%, negative = inhibition) at 10uM” value was -76.4%. In the case of O=C(c1cnn2c(C(F)(F)F)cc(-c3ccc(F)cc3)nc12)N1CCc2ccccc2C1, the “hERG current change (%, negative = inhibition) at 10uM” value was -3.83%. CCOC(=O)N1CCN(C(=O)c2nc3ccccc3s2)CC1 was tested, and the “hERG current change (%, negative = inhibition) at 10uM” value was -0.815%. CCc1nnc(SCc2cn3c(C)cc(C)nc3n2)n1N was tested, and the “hERG current change (%, negative = inhibition) at 10uM” value was 13.5%. For Cc1ccccc1-n1cnc2cc(NCc3cccs3)ccc21, the “hERG current change (%, negative = inhibition) at 10uM” value was -31%. For Cc1ccc2c(c1)C1CN(C)CCC1N2C(=O)COc1ccc(N(C)C(=O)c2ccccc2)cc1 (stereo not drawn), the “hERG current change (%, negative = inhibition) at 10uM” value was -11.6%.
